Screening results as filed in PubChem.
An excerpt weighted towards active compounds, which were near 4.7% of everything screened.
SKKanGAS inh: S. pyogenes SKKanGAS growth inhibitors in kanamycin, primary screen, streptokinase expression inhibitor project, SKKanGAS strain, BacTiter-Glo luminescence; inhibition, % at 7.5 µM; 1.3% of 300,000 active; 6 h;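 active means mean replicate score, as percent of positive control median, at least 50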;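 further: strain carries kanamycin resistance gene driven by streptokinase promoter and grows in 40 µg/ml kanamycin; loss of luminescence reflects streptokinase promoter inhibition or plain growth inhibition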
PfHsp90 set2: growth inhibition of PfHsp90-expressing yeast, primary screen, antimalarial PfHsp90 inhibitor project, S. cerevisiae, BacTiter-Glo luminescence, single point, set 2 | BacTiter-Glo ATP, 48 h; yeast lacking PDR1 and PDR3 efflux regulators | inhibition, % at 9.4 µM | 0.32% of 310,000 active;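 active means every replicate shows inhibition above about 80%, whatever the replicate mean, limit read from the data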
TIM10 inh: growth inhibitors of isogenic TIM10 control yeast, primary screen, counter-screen for tim10-1 yeast inhibitor project, luminescence, uHTS; S. cerevisiae TIM10 strain growth, BacTiter-Glo luminescence, 24 h; inhibition, % at 10 µM; 1.4% of 330,000 active;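 active means inhibition of 40% or more at the single tested concentration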;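 further: wild-type TIM10 isogenic control strain grown at permissive 25 °C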
tim23-1 inh: growth inhibitors of tim23-1 mutant yeast, primary screen, luminescence, uHTS | S. cerevisiae tim23-1 growth, BacTiter-Glo luminescence, 24 h | inhibition, % at 20 µM | 1.3% of 330,000 active | AID 463212, 2010;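 active means growth inhibition of the mutant yeast at or above 50%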;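 further: temperature-sensitive mutant grown at 25 °C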
EBI2 antag: EBI2 receptor antagonists, beta-arrestin recruitment, primary screen, cell-based, luminescence, 7a,25-OHC stimulation, uHTS. G-protein coupled receptor 183 (Homo sapiens), P32249. inhibition, % at 5 µM. AID 651636, 2012. 7a,25-OHC stimulated. 0.81% of 360,000 active; in the data active means inhibition above about 38%;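 further: enzyme fragment complementation signal reports receptor beta-arrestin coupling in cells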
Target sequence (P32249 whole entry, looked up, the tested form may be a part): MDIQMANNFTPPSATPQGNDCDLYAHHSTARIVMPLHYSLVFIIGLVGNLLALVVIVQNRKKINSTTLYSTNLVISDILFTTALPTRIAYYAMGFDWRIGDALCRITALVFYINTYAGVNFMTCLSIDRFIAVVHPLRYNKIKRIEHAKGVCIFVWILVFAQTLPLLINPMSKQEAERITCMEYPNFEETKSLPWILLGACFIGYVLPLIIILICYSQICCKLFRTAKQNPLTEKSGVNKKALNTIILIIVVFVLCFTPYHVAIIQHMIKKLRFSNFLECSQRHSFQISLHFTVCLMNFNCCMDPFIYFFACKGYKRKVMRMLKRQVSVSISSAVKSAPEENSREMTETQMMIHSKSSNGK
tim10-1 inh: growth inhibitors of tim10-1 mutant yeast, primary screen, luminescence, uHTS; 2.2% of 330,000 active; S. cerevisiae tim10-1 ts strain growth, BacTiter-Glo, 24 h; inhibition, % at 20 µM;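 active means inhibition of at least 40%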;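 further: mutant grown at 25 °C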
tim10-1 conf: growth inhibitors of tim10-1 mutant yeast, confirmation, single concentration, luminescence, S. cerevisiae | shares compounds with tim10-1 inh | S. cerevisiae tim10-1 ts strain growth, BacTiter-Glo, 24 h | inhibition, % at 20 µM | 56% of 7,400 active;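 active means inhibition of yeast growth at or above a set limit in either of two repeat tests at 20 µM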;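 further: tim10-1 mutant grown at permissive 25 °C to find synthetic lethal compounds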
A number is an active result; . = inactive; / = no result shown.

SMILES	SKKanGAS inh	PfHsp90 set2	TIM10 inh	tim23-1 inh	EBI2 antag	tim10-1 inh	tim10-1 conf
O=C(Nc1ccccc1Br)C1CC(=O)N(c2ccc3c4c(cccc24)CC3)C1 (stereo not drawn)	.	.	.	.	.	41.3	32.5
N#CC(C#N)=C(N)Nc1cccc(Cl)c1	.	.	.	.	.	.	/
COc1cc(OC)cc(C(=O)Nc2nc(-c3ccccc3)c(-c3ccccc3)o2)c1	90	.	.	.	.	44	33
Fc1ccc2nncc(SCc3ccccc3Cl)c2c1	/	.	/	/	.	/	/
Cc1c2c(nc3ccccc13)CCC(C(C)(C)C)C2 (stereo not drawn)	.	.	.	.	.	42	.
CCCCNC(=S)N(C)/N=C/c1sc(N2CCCCC2)nc1-c1cccs1	.	/	.	.	/	.	/
Cc1ccc(N=C2SC(C(=O)O)CC(=O)N2C)cc1C (stereo not drawn)	.	.	.	.	.	.	/
O=c1cc(-c2ccccc2)[nH]n1-c1ccc([N+](=O)[O-])cc1	51	.	.	.	.	43	.
O=c1[nH]c(N2CCCCC2)nc2ncn(Cc3ccccc3)c12	/	.	.	.	.	.	/
CCCC(c1nnnn1Cc1cccs1)N1CCN(c2ccc(OC)cc2)CC1 (stereo not drawn)	.	.	.	.	.	43	.
NC(=O)c1ccsc1NC(=O)c1ccc(N2CCCC2=O)cc1	.	.	.	.	.	.	/
Cc1[nH]nc(SCC(=O)NCc2ccc(F)cc2)c1[N+](=O)[O-]	.	.	.	.	.	.	/
NNC(=O)c1cccc(COc2ccccc2Br)c1	.	.	.	.	.	41	.
O=C1Nc2ccccc2/C1=N/N=C/c1ccc(-c2ccc([N+](=O)[O-])cc2)o1	.	.	/	/	.	/	/
O=C(Nc1nnc(C2=COCCO2)o1)c1ccc([N+](=O)[O-])cc1	.	.	.	.	.	46	35
Cc1oc(-c2ccc(Cl)cc2)nc1CS(=O)CC(=O)NC1CCCCC1 (stereo not drawn)	.	.	.	.	.	40	33
COc1ccc(N(C(=O)CCl)C(C(=O)NC2CCCCC2)c2cccnc2)cc1 (stereo not drawn)	.	.	.	.	.	41	32
O=C(NNC(=O)c1ccc(F)c(S(=O)(=O)N2CCOCC2)c1)c1ccc(Br)cc1	/	/	.	.	.	.	/
CCOc1ccc(N(Cc2cc3ccc(C)cc3[nH]c2=O)S(=O)(=O)c2ccccc2)cc1	.	.	.	.	.	42	.
O=C(NC(=S)N1CCCCCC1)c1ccc(Cl)cc1Cl	.	.	.	.	.	48	30
CC(C)c1nnc(NC(=O)CCS(=O)(=O)c2nc(-c3cccs3)cc(C(F)(F)F)n2)s1	.	/	.	.	.	61	45
Cc1cccc(N=C2Sc3nc4c(C)c(C)ccc4cc3CN2CCN2CCOCC2)c1	.	.	.	.	.	53	37
N#C/C(=C\c1cc(Cl)ccc1O)C(=O)NC1CCCCC1	.	.	.	.	.	.	/
CC(=O)C1C(c2ccc(F)cc2)C2C(C)=NN=C2CC1(C)O (stereo not drawn)	.	.	.	.	.	.	/
COC(=O)c1c(NC(=O)C(=O)N2CCOCC2)sc2c1CCCC2	.	.	.	.	.	52.0	.
SMILES	SKKanGAS inh	PfHsp90 set2	TIM10 inh	tim23-1 inh	EBI2 antag	tim10-1 inh	tim10-1 conf
Cc1cccc(-c2cc3nc4c(c(N5CCCC(O)C5)n3n2)CCC4)c1 (stereo not drawn)	.	/	.	.	.	46.9	.
COc1ccc(C(=O)c2cnc(/N=C/N(C)C)s2)cc1	.	/	.	.	.	44	36
CC(C)CC(=O)Nc1cccc(NC(=O)c2ccccc2Cl)c1	.	.	.	.	.	.	/
CC(/C=C1\SC(=S)N(NC(=O)c2ccc(C)cc2)C1=O)=C\c1ccccc1	.	/	.	.	.	.	/
COc1cccc(/C=N/NC(=O)C(=O)NCc2ccco2)c1O	.	.	.	.	.	58.2	.
CCOC(=O)CSc1cc(-c2ccccc2)nc2ncnn12	.	.	.	.	.	44	35
O=c1cc(-c2ccccc2)nc2cc(-c3ccc(Br)cc3)[nH]n12	.	.	.	.	.	.	/
COc1ccc(-c2nnc3sc(-c4ccccn4)nn23)cc1	.	/	.	.	/	44	.
COC(C/C=C\[C@@H](O)[C@@H](C)OCc1ccccc1)OC	.	/	.	.	.	.	/
Cn1c(=O)c2c(nc(SCCN3CCOCC3)n2Cc2cccc3ccccc23)n(C)c1=O	.	/	.	.	.	44	.
CC(C)n1c(-c2ccccc2F)n[nH]c1=S	.	/	.	.	.	.	/
Cn1nc(C2CC2)cc1NC(=O)C1(C)CCN1C(=O)Cc1ccc(-c2ccccc2)cc1 (stereo not drawn)	/	/	/	/	.	/	/
Cc1ccc2cc(C)c3nnc(SCC(=O)c4cccs4)n3c2c1C	.	.	.	.	.	40.1	.
CCCCOC(=O)c1ccc(NC(=O)COC(=O)CSc2nc(C)cc(C)n2)cc1	.	.	.	.	.	46	.
Cc1ccc(OCC(=O)N(C)CC(=O)Nc2cccc(F)c2)cc1	.	.	.	.	.	.	/
COc1cccc(C(C)NC(=S)NCc2ccc(F)cc2)c1 (stereo not drawn)	.	.	.	.	.	41.8	.
CSc1ccccc1NC(=O)CN(C)C(=O)C1CCN(C(=O)Nc2ccccc2)CC1	.	/	.	.	.	.	/
CC(=O)Nc1cc2c(c(Cl)c1Cl)-c1ccccc1C2=O	/	.	/	/	.	/	/
O=C(NNC(=S)Nc1ccc(F)cc1)c1ccccc1OC(F)F	.	.	.	.	.	.	/
COc1ccc(NC(=O)CSc2nccn2Cc2ccc(F)cc2)cc1	.	.	.	.	.	.	/
Cc1cc(NC(=O)CN2C(=O)c3ccccc3S2(=O)=O)no1	.	.	.	.	.	.	/
O=C(Nc1ccccn1)c1cccc(S(=O)(=O)N2CCCC2)c1	.	.	.	.	.	.	/
N/C(=N\OC(=O)/C=C/c1ccccc1Cl)c1cccnc1	.	/	.	.	.	.	/
CCc1nnc(N/N=C/c2ccc(N3CCC(C)CC3)c([N+](=O)[O-])c2)n1N	.	.	.	.	.	48	42
